# Measured values published in PubChem BioAssay AID2796 (The Scripps Research Institute Molecular Screening Center, 2010).
# In all, about 320,000 compounds went through this assay and about 8,000 (2.5%) were called active. No stated cut-off is given here; in the data, active means activation above about 47%; inactive means the rest. The list comes from a sample in which actives are over-represented; it also holds similar structures and randomly drawn compounds.
# Target: Aryl hydrocarbon receptor (Homo sapiens) (UniProt P35869)
# Test: AHR activators, primary screen, cell-based, luminescence, luciferase reporter, human (AID 2796);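 further: 0% = vehicle wells and 100% = reference agonist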
# Conditions: AHR-responsive luciferase reporter cells, at 5 µM, hits give high values
# Aryl hydrocarbon receptor (Homo sapiens), sequence (P35869 whole entry, looked up): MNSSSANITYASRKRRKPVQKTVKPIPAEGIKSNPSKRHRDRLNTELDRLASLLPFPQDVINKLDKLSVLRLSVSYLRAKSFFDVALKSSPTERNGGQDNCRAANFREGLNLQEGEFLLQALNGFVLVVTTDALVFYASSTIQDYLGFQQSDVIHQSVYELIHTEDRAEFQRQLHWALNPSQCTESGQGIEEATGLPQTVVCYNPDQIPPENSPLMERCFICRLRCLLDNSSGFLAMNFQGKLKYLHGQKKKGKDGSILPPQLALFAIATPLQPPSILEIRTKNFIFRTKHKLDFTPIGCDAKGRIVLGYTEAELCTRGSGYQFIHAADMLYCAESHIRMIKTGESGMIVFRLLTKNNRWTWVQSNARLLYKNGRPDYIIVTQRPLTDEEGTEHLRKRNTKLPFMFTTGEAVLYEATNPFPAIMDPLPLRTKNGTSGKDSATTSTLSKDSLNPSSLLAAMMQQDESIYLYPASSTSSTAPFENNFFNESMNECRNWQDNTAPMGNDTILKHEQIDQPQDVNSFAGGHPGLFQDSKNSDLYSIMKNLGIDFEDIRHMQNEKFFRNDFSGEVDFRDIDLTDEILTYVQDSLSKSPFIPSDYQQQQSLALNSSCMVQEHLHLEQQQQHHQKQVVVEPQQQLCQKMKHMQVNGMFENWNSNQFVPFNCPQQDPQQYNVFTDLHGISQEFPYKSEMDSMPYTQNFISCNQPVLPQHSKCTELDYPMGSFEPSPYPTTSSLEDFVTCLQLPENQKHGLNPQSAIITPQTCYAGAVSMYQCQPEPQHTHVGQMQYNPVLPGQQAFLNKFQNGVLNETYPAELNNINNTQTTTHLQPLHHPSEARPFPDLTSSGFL
row,Compound,activation
1,Cc1cc(Br)ccc1NC(=O)CN(C)C(=O)CN1C(=O)NC2(CCCC2)C1=O,1.62% (inactive)
2,Cn1c(=O)c2cn(-c3cccc4ccccc34)cc2n(C)c1=O,18.1% (inactive)
3,C=CCNc1ncnc2ccc(Br)cc12,0.32% (inactive)
4,O=C(CC1C(=O)NCCN1Cc1ccc(-c2ccccc2)cc1)NCc1ccncc1 (configuration not stated),0.69% (inactive)
5,O=C(COc1ccc(Br)cc1F)NCC1(N2CCCCC2)CCCCC1,-0.81% (inactive)
6,Cc1ccc(/C=N/NC(=O)Cn2nc(C)c(Br)c2C)o1,2.15% (inactive)
7,Cc1c(CN2CCC(n3nccc3NC(=O)CCc3ccccc3)CC2)cnn1C,1.39% (inactive)
8,Cc1ccsc1C(=O)N[C@@H](C)c1nnc2ccccn12,1.3% (inactive)
9,COCC(=O)Nc1c(C(=O)N2CCCC2)oc2ccccc12,74.5% (active)
10,Nc1c(N(CCO)C(=O)C2CCCCC2)c(=O)[nH]c(=O)n1Cc1ccccc1,0.25% (inactive)
11,COc1ccc(S(=O)(=O)N2CCCCC2)cc1NC(=O)COc1ccccc1,-0.98% (inactive)
12,CC(C)(C)c1cc(C(=O)NCc2cccnc2)ccn1,5.21% (inactive)
13,Clc1ccc(Nc2ccc3ccccc3n2)cc1,73.6% (active)
14,CCN(C(=O)COC(=O)c1ccc(COc2ccc3c(C)cc(=O)oc3c2)cc1)C1CCS(=O)(=O)C1 (configuration not stated),1.82% (inactive)
15,Cc1ccc(NS(=O)(=O)c2c(C)[nH]c(=O)[nH]c2=O)cc1C,-2.23% (inactive)
16,CCC(=O)/C=C1\Sc2ccccc2N1CC,47.6% (active)
17,CC1CCCCC12NC(=O)N(CC(=O)Nc1ccc(S(=O)(=O)Nc3ncccn3)cc1)C2=O (configuration not stated),0.23% (inactive)
18,Cn1ccc(=Nc2ccc(NC(=O)c3ccc(N=c4ccn(C)c5ccc([N+](=O)[O-])cc45)cc3)cc2)cc1,2.76% (inactive)
19,CC(Nc1nc(C(F)(F)F)nc2ccccc12)c1cccs1 (configuration not stated),0.19% (inactive)
20,CCCc1cc(=O)[nH]c(SCC(=O)N2C(C)CCCC2C)n1 (configuration not stated),0.47% (inactive)
21,CCCCNC(=O)Nc1c(C)cc(SC#N)cc1C,3.18% (inactive)
22,O=C(NC(=S)Nc1ccccc1N1CCCCC1)c1ccc(F)cc1,19.9% (inactive)
23,O=C(CSc1nnc(SCc2ccc(F)cc2)s1)Nc1ccc(C(=O)O)cc1,-0.59% (inactive)
24,O=C(CSc1nc(O)c(Cc2ccccc2)c(=O)[nH]1)Nc1nc2c(s1)CCCC2,1.1% (inactive)

row,Compound,activation
1,O=C(Nc1cccnc1)c1ccc(Cl)c([N+](=O)[O-])c1,-0.85% (inactive)
2,C/C(=N/NC(=O)c1ccncc1)c1ccc2c(c1)OCO2,24.8% (inactive)
3,CN(C)c1ccc(/C=N/Nc2cc(N3CCOCC3)nc(N3CCOCC3)n2)cc1,7.92% (inactive)
4,O=C(CCCCCN1C(=O)c2cccc3cccc(c23)C1=O)NCc1ccco1,76.8% (active)
5,COc1ccccc1Nc1ncnc2c1oc1ccccc12,86.1% (active)
6,COc1ccc(OC)c2sc(NC(=O)C3COc4ccccc4O3)nc12 (configuration not stated),50.9% (active)
7,O=C(Nc1cc(C(F)(F)F)ccc1Cl)c1cc(C2CC2)on1,20.4% (inactive)
8,CN(CCC1CCOCC1)C(=O)CC1C(=O)NCCN1Cc1cccc(F)c1 (configuration not stated),-2.39% (inactive)
9,c1ccc(-c2cc(-c3ccccc3)[nH]n2)cc1,65.1% (active)
10,Cn1c(=O)c(Sc2ccc(Cl)cc2)c(O)c2ccccc21,6.8% (inactive)
11,O=C(NCc1ccc2c(c1)OCO2)c1cc([N+](=O)[O-])ccc1N1CCOCC1,-0.76% (inactive)
12,Cc1ccc(S(=O)(=O)N(C)C)cc1NC(=O)CN1c2cccc3cccc(c23)S1(=O)=O,5.14% (inactive)
13,Cc1ccc2nc(-c3ccccn3)cc(C(=O)Nc3ccc4c(c3)OCO4)c2c1,47.8% (active)
14,O=C(CSc1nccc(=O)[nH]1)Nc1ccc(N2CCOCC2)c(Cl)c1,0.92% (inactive)
15,O=C(NCc1cccc(Cl)c1)C1CCC(=O)N(C2CC2)C1 (configuration not stated),7.52% (inactive)
16,O=C(CCn1c(=S)[nH]c2cc3c(cc2c1=O)OCO3)NCc1ccc(Cl)cc1,-0.55% (inactive)
17,CCCc1cc(=O)oc2c(C)c(OCC(=O)NCc3ccccn3)ccc12,65.7% (active)
18,Cc1cccc(NC(=O)c2ccc(S(=O)(=O)N(C)c3ccccc3)cc2)n1,13.7% (inactive)
19,N#Cc1nc(-c2cccc3ccccc23)oc1N,-2.82% (inactive)
20,Cc1ccc(NC2CCCN(C(=O)CCc3cn[nH]c3)C2)cc1C (configuration not stated),11.1% (inactive)
21,COc1ccc2nc(Nc3nc(-c4ccncc4)cs3)sc2c1,107% (active)
22,CC(C)(C)c1ccc(SCCc2ccncc2)cc1,14.1% (inactive)
23,CC(OC(=O)c1c(F)cccc1F)C(=O)NCCC1=CCCCC1 (configuration not stated),1.47% (inactive)
